From PubChem
POLH inh: DNA polymerase eta (human) inhibition; recombinant Pol eta, fluorescent DNA replication assay; Potency, µM (highest dose often 114 µM), hits mostly inhibitors; hit rate 1.2% among 390,000; AID 588591
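Fluorescent replication assay: 50 nM final substrate added after a 15 min room-temperature compound preincubation with 10 nM enzyme. Signal taken at 0 min and again at 10 min.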
Pol kappa inh: DNA polymerase kappa (human) inhibition | hit rate 0.53% among 400,000 | Q9UBT6 | Potency, µM (top dose mostly 107 µM), actives largely listed as inhibitors | AID 588579 | purified Pol kappa, fluorescent DNA synthesis assay, 10 min
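First, compounds were pin-transferred onto 10 nM Pol kappa. After 15 min at room temperature, substrate was added to 50 nM final. Fluorescence was then measured kinetically at 0 and 10 min.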
WRN helicase inh: inhibitors of human WRN helicase | WRN helicase unwinding, fluorescent forked duplex, kinetic | Q14191 | Potency, µM (top dose mostly 114 µM), most hits filed as inhibitors | hit rate 0.46% among 360,000 | AID 651768; further: nearly all actives have a fitted effect of over 55% in size
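Kinetic fluorescence helicase assay: unwinding of a quenched forked DNA duplex (100 nM final) with 2 mM ATP final raises red fluorescence (525/598 nm). Compounds sat 15 min at room temperature with 20 nM WRN beforehand.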
Pol beta inh: inhibitors of human DNA polymerase beta; P06746; Pol beta primer extension/strand displacement, fluorescence kinetic; hit rate 1.3% among 340,000; Potency, µM (titrated, usually from 114 µM), hits mostly inhibitors
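Preincubation: enzyme (10 nM) with compound, 15 min, RT. Reaction: substrate added to 50 nM final. Reads: 0 and 10 min. Analysis: normalized, Hill fit.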
PI5P4Ka inh: PI5P4K alpha (human) kinase inhibition | P48426 | PI5P4Kalpha enzyme, ADP-Glo luminescence, 60 min; stronger effect = lower value | max response, % | hit rate 1.2% among 330,000; active means max response of -50% or lower; inconclusive means between -30% and -50%; inactive means -30% or higher; further: value at the top dose of about 77 µM
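Human PI5P4Kalpha with substrate in 0.038 M HEPES pH 7.4, 0.28 mM EGTA, 0.1% CHAPS, 5% DMSO; reaction started with 5 microM ATP (final), 60 min at room temperature. ADP formed read by ADP-Glo luminescence.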
Pol iota inh: blocks human DNA polymerase iota activity | Q9UNA4 | hit rate 1% among 390,000 | Pol iota fluorescent replication assay, 10 min | Potency, µM (highest dose often 115 µM), actives largely listed as inhibitors
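Pol iota at 10 nM preincubated 15 min with compounds at room temperature; reaction started with fluorescent substrate, 50 nM final. Fluorescence read kinetically at 0 and 10 min; buffer-only wells as negative control.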
BAZ2B confirm: inhibits human BAZ2B bromodomain, hit validation. shares compounds with Pol kappa inh. AlphaScreen BAZ2B / biotin-H3K14Ac peptide displacement. Potency, µM, hits mostly inhibitors. hit rate 100% among 25; calls by dose curve
BAZ2B bead ctr: AlphaScreen signal interference, BAZ2B hit counter-screen; shares compounds with Pol kappa inh; AID 588859; AlphaScreen biotin-His6 peptide bead counterscreen, signal decrease; Potency, µM (series often up to 57.1 µM), usual class: inhibitors; 25 tested, under 10 active;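 active means clear concentration-dependent signal drop in the bead assay lacking the target, so a primary-screen artifact; inconclusive means weak, partial or single-dose response; inactive means no response, so a real primary hit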
PGK validate: TbPGK inhibition, hit validation. AID 686980. Potency, µM (doses to about 57.5 µM), usual class: inhibitors. shares compounds with Pol kappa inh. TbPGK coupled GAPDH assay, Kinase-Glo luminescence. hit rate 79% among 500; further: nearly all actives have a fitted effect of over 65% in size
Pol iota confirm: Inhibitors of human DNA polymerase iota, confirmation | shares compounds with Pol kappa inh | Pol iota primer extension, TAMRA/BHQ fluorescence | Potency, µM, usual class: inhibitors | hit rate 77% among 1,500 | AID 720496
Large screens that a line does not name were inactive (follow-up assays come after a bar, where shown); ! = not confirmed by another sample. Shown are actives, neighbours in structure and some others; about 2.8% of the full set was active somewhere. Unless noted, the call rests on the fitted dose curve; in most records, active means well fitted curve in the direction sought with a large enough effect; inconclusive means small, poorly fitted or top-dose-only effect, or another doubt; inactive means no such curve, though single readings can be large; an effect the other way counts as inactive or inconclusive.

Cc1ccc(C(=O)COC(=O)c2cccc(NC(=O)c3ccc(Br)cc3)c2)cc1	POLH inh inconclusive (no result: WRN helicase inh, PI5P4Ka inh)
Nc1c(C(=O)NCc2ccco2)c2nc3ccccc3nc2n1Cc1ccccc1	Pol beta inh inconclusive, Pol iota inh inconclusive
COC1(C)CC(c2ccccc2)c2c(c3ccccc3oc2=O)O1 (stereo not drawn)	none (no result: POLH inh, WRN helicase inh, Pol beta inh, PI5P4Ka inh, Pol iota inh)
Nc1nnc(Sc2ncccc2[N+](=O)[O-])s1	none
CN(C)c1ccc(/C=C/C=C/c2sc3ccccc3[n+]2C)cc1	WRN helicase inh inconclusive, Pol beta inh inconclusive, Pol iota inh inconclusive
CCCNC(=O)c1ccc2c(=O)n3c(-c4ccc(C)cc4)csc3nc2c1	Pol iota inh inconclusive | BAZ2B confirm 4.5 | BAZ2B bead ctr 13µM
Cc1ccc(-n2c(O)c(/C=N/NC(=O)c3ccncc3)c(=O)[nH]c2=O)cc1	none
CC(=O)Nc1c2sscc-2n(C)c1=O	none (no result: POLH inh, WRN helicase inh, Pol beta inh, PI5P4Ka inh, Pol iota inh)
CCOc1cc(C=O)ccc1O	none (no result: Pol beta inh)
Cc1cccc(NC(=O)Cn2cc(C(=O)C3CC3)c3ccccc32)c1C	WRN helicase inh inconclusive, Pol beta inh inconclusive, Pol iota inh inconclusive
O=c1ccc2cc(OC3OC(CO)C(O)C(O)C3O)c(O)cc2o1 (stereo not drawn)	none (no result: POLH inh, WRN helicase inh, Pol beta inh, PI5P4Ka inh, Pol iota inh)
CCC1OC(=O)CC(O)C(C)[C@@H](O[C@@H]2OC(C)[C@H](O[C@@H]3C[C@@](C)(O)C(O)C(C)O3)C(N(C)C)C2O)[C@H](CC=O)CC(C)C(=O)/C=C/C(C)=C/[C@@H]1COC1OC(C)C(O)C(OC)[C@@H]1OC (stereo partly drawn)	none (no result: POLH inh, WRN helicase inh, Pol beta inh, PI5P4Ka inh, Pol iota inh)
O=c1c(-c2ccccc2)c(O)c2ccccc2n1-c1ccccc1	none
O=C(O)c1cccc2c1NC(C(=O)O)C1CC(Sc3ccccc3[N+](=O)[O-])C(Cl)C21 (stereo not drawn)	POLH inh 3.2µM, Pol kappa inh 8.9µM, WRN helicase inh 32µM, Pol beta inh 2.8µM, PI5P4Ka inh -67, Pol iota inh 4µM | PGK validate 13µM
COc1cc(N2CCOCC2)ccc1C=C1C(=O)NC(=O)NC1=O	Pol beta inh inconclusive, Pol iota inh inconclusive
O=C(N/N=C/c1c(O)n(Cc2ccco2)c(=O)[nH]c1=O)c1ccccc1	POLH inh inconclusive, Pol kappa inh inconclusive, Pol beta inh inconclusive, PI5P4Ka inh -67
COC12C(COC(N)=O)C3=C(C(=O)C(C)=C(N)C3=O)N1CC1C2N1C (stereo not drawn)	POLH inh 50µM, Pol iota inh inconclusive | Pol iota confirm 38
CC[n+]1c(/C=C/C=C/c2ccc(N(C)C)cc2)sc2ccccc21	POLH inh inconclusive, WRN helicase inh 56µM, PI5P4Ka inh inconclusive | PGK validate inconclusive
CCCCN1C(=O)NC(=O)/C(=C/c2cnc(SC)nc2)C1=O	WRN helicase inh 40µM, PI5P4Ka inh -85
Cc1oc2ccc(O)c(CN3CCCCCC3)c2c1C(=O)Nc1cccc(Cl)c1C	POLH inh inconclusive (no result: WRN helicase inh, PI5P4Ka inh)
O=C1NC(=O)N(c2ccc(Cl)cc2)C(=O)/C1=C/c1coc2ccc(O)cc2c1=O	POLH inh inconclusive, Pol kappa inh inconclusive, WRN helicase inh inconclusive, Pol beta inh inconclusive, PI5P4Ka inh -58, Pol iota inh inconclusive
C[C@H](N)C(=O)NCC(=O)N[C@H]1CSSC[C@@H](C(=O)O)NC(=O)[C@H](CO)NC(=O)[C@H]([C@@H](C)O)NC(=O)[C@H](Cc2ccccc2)NC(=O)[C@H]([C@@H](C)O)NC(=O)[C@H](CCCCN)NC(=O)[C@@H](Cc2c[nH]c3ccccc23)NC(=O)[C@H](Cc2ccccc2)NC(=O)[C@H](Cc2ccccc2)NC(=O)[C@H](CC(N)=O)NC(=O)[C@H](CCCCN)NC1=O	none (no result: POLH inh, WRN helicase inh, Pol beta inh, PI5P4Ka inh, Pol iota inh)
NC(CC(=O)O)C1CCCCC1 (stereo not drawn)	none (no result: POLH inh, Pol kappa inh, WRN helicase inh, PI5P4Ka inh, Pol iota inh)
COc1ccc(Cn2c(O)c(/C=N/NC(=O)c3ccccc3O)c(=O)[nH]c2=O)cc1	POLH inh inconclusive
CC(N)(COP(=O)(O)Oc1ccccc1)C(=O)O (stereo not drawn)	none (no result: POLH inh, WRN helicase inh, Pol beta inh, PI5P4Ka inh, Pol iota inh)
C/C(=N\NC(=O)c1ccncc1)c1c(O)n(Cc2ccccc2)c(=O)[nH]c1=O	Pol beta inh inconclusive, PI5P4Ka inh inconclusive
N[C@@H](Cc1cc(Br)c(O)c(Br)c1)C(=O)O	Pol beta inh 22µM (no result: POLH inh, Pol kappa inh, WRN helicase inh, PI5P4Ka inh, Pol iota inh)
COc1ccccc1CNC(=O)CCNS(=O)(=O)c1ccc2c(c1)oc(=O)n2C	none
O=C1NC(=S)NC(=O)C1=Cc1ccc2c(c1)CCN2CCCCl	POLH inh 2µM, Pol kappa inh 10µM, WRN helicase inh 56µM, Pol beta inh inconclusive, PI5P4Ka inh -92, Pol iota inh inconclusive | PGK validate 2.3µM
CCOP(=S)(OCC)Oc1ccc(Cl)cc1Cl	none (no result: POLH inh, WRN helicase inh, Pol beta inh, PI5P4Ka inh, Pol iota inh)
C[C@]12CCC(=O)C=C1CCC1C2CC[C@@]2(C)C1CC[C@@H]2O (stereo partly drawn)	none (no result: Pol beta inh)
CCCCC/C=C\C/C=C\C/C=C\C/C=C\CCCC(=O)NCCCC(=O)O	Pol kappa inh 14µM (no result: POLH inh, WRN helicase inh, Pol beta inh, PI5P4Ka inh, Pol iota inh)
C=CCOc1ccc(CC2C(=O)N(C)C(=O)N(C)C2=O)cc1	POLH inh 15.8µM, Pol beta inh inconclusive, PI5P4Ka inh inconclusive, Pol iota inh inconclusive
O=c1[nH]c2ccccc2n1C1CCN(CCCC(c2ccc(F)cc2)c2ccc(F)cc2)CC1	Pol kappa inh inconclusive, PI5P4Ka inh -51, Pol iota inh inconclusive
O=C(Nc1cc(C(F)(F)F)cc(C(F)(F)F)c1)c1cc(Cl)ccc1O	Pol kappa inh 29.9µM! (no result: POLH inh, WRN helicase inh, Pol beta inh, PI5P4Ka inh, Pol iota inh)
